MEKK2 mut-MEK5: signal of MEK5 binding to mutant human MEKK2 PB1 domain | percent response, % at 10 µM | hit rate 0.35% among 290,000 | bead flow cytometry, Alexa488-MEK5 binding to MEKK2 mutant; in the data active = percent response above about 24%, passing the limit was not always enough
MEKK3 PB1 HTS: modulators (inhibitors or enhancers) of MEK5 binding to human MEKK3 PB1 domain | Q99759 | bead-based flow cytometry, Alexa488-MEK5 binding to MEKK3; actives lie on both sides; 0 = blocked by unlabeled MEK5, 100 = vehicle | binding response (% of control), % at 10 µM | hit rate 1.4% among 290,000 | AID 1529;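 active = binding response more than 3 SD above or below the average of its plate-row segment, actives on both sides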;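 also: Alexa488 bead fluorescence after subtracting the streptavidin-only scavenger bead signal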
CRFR2-BP antag: CRF-BP/CRF-R2 complex antagonism. HEK293 CRF-R2/CRF-BP, CRF-induced calcium fluorescence. inhibition, % at 11.8 µM. hit rate 0.59% among 350,000. AID 588475;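 active = inhibition of the ligand-induced calcium signal above about 50% at the single tested concentration, limit read from the data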
MEKK2wt PB1 HTS: raises or lowers MEK5 binding to wildtype human MEKK2 PB1 domain; bead flow cytometry, Alexa488-MEK5 binding to MEKK2 WT; actives lie on both sides; hit rate 1.1% among 290,000; AID 1531; Q9Y2U5; binding response (% of control), % at 10 µM; in the data active = binding response below about 67% or above about 130%
ABCB6 inh MLPCN: blocks the human ABCB6 transporter. Q9NP58. K562-ABCB6 porphyrin accumulation, flow cytometry, 1 h; hits give low values. fluorescence ratio to DMSO, % at 10 µM. hit rate 0.19% among 360,000;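 active = fluorescence ratio to DMSO below 75%, the collection mean minus 3 SD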;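 also: signal is porphyrin accumulated inside mitochondria; 100% equals median channel fluorescence of DMSO control wells; lower ratio means ABCB6 inhibition with less porphyrin fluorescence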
Target sequence (Q9NP58 whole entry, looked up): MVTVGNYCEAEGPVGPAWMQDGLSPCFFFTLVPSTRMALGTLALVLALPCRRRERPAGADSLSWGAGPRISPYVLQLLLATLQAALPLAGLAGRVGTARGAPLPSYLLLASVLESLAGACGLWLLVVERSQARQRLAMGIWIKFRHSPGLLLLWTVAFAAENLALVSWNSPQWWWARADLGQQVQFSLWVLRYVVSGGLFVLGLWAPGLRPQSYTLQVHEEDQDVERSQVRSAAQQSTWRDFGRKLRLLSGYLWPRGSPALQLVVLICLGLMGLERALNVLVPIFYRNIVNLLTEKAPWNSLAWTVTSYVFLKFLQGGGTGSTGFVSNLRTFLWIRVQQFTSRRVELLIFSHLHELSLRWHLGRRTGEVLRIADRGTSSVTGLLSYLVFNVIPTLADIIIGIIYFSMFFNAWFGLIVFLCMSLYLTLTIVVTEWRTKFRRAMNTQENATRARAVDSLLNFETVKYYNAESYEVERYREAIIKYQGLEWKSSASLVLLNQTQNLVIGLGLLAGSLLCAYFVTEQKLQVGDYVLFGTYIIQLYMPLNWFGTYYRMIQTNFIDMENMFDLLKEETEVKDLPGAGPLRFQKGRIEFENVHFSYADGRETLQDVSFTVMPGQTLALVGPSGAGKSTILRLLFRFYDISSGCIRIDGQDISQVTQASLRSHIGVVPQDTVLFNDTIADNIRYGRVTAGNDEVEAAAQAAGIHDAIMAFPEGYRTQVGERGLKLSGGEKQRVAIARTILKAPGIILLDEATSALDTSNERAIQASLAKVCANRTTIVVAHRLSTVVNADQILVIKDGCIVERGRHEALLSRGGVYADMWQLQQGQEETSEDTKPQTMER
CRFR2-BP ag: CRF-BP/CRF-R2 complex agonism; HEK293 CRF-R2/CRF-BP, calcium dye fluorescence (FLIPR); percent of saturating CRF peptide response; activation, % at 13.2 µM; hit rate 0.46% among 350,000;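 active = activation of at least 50%, plus an integration ratio under a set limit after plate pattern correction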;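 also: plate controls were neutral control wells without compound for no effect and CRF at EC100 for full effect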
MEKK2wt confirm: raises or lowers MEK5 binding to wildtype human MEKK2, retest | shares compounds with MEKK3 PB1 HTS | bead flow cytometry, Alexa488-MEK5 binding to MEKK2 WT; actives lie on both sides | binding response (% of control), % at 10 µM | hit rate 2.4% among 5,900 | AID 1892; in the data active = binding response below about 16% or above about 210%; inactive = in between
MEKK2mut confirm: signal of MEK5 binding to mutant human MEKK2, retest | shares compounds with MEKK3 PB1 HTS | bead flow cytometry, Alexa488-MEK5 binding to MEKK2 mutant | percent response, % at 10 µM | hit rate 2% among 5,900 | AID 1893; in the data active = percent response mostly above about 71%, no sharp cut-off; inactive = mostly below about 38%;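 also: higher means compound restores mutant binding toward wildtype level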
MEKK3-MEK5 inh: confirmation of inhibitors of MEK5 binding to human MEKK3; shares compounds with MEKK3 PB1 HTS; hit rate 1.8% among 5,900; bead flow cytometry, Alexa488-MEK5 binding to MEKK3; hits give low values; binding response (% of control), % at 10 µM; AID 1894;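 active = binding response below 72% of control, or above a set upper limit, though filed actives all read lower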;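 also: 100% = DMSO only wells and 0% = binding blocked by excess unlabeled MEK5; lower values mean stronger disruption of MEK5 binding to MEKK3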
* hit, by the source's call; [ ] = another dose, or the depositor's remark. Hits are enriched below; roughly 2.9% of the tested compounds scored in any of these assays.

S=c1[nH]nc(-c2ccc(Cl)cc2)n1-c1cccnc1 was read as MEKK2 mut-MEK5 -3.0, MEKK3 PB1 HTS 100.0, CRFR2-BP antag 11.3, MEKK2wt PB1 HTS 94.0, ABCB6 inh MLPCN 96.0 and CRFR2-BP ag 0.4.
For CCCOc1ccc(C(=O)CCC(=O)OCC(=O)Nc2ccc(OCC)cc2)cc1 the results were MEKK2 mut-MEK5 3.0, MEKK3 PB1 HTS 97.0 and MEKK2wt PB1 HTS 108.0.
Cc1cc2cc(CNS(=O)(=O)c3ccccc3)ccc2n1C was read as MEKK2 mut-MEK5 -20.0, MEKK3 PB1 HTS 61.0, CRFR2-BP antag -38.3, MEKK2wt PB1 HTS 39.0*[inhibitor], ABCB6 inh MLPCN 109.0, CRFR2-BP ag -4.6, MEKK2wt confirm 50.0, MEKK2mut confirm -14.0 and MEKK3-MEK5 inh 73.0.
For CCOP(=O)(OCC)C(Nc1ccccn1)c1ccccc1 (stereo not given) the results were MEKK2 mut-MEK5 1.0, MEKK3 PB1 HTS 135.0*, CRFR2-BP antag -10.9, MEKK2wt PB1 HTS 108.0, ABCB6 inh MLPCN 94.0, CRFR2-BP ag 1.5, MEKK2wt confirm 91.0, MEKK2mut confirm -14.0 and MEKK3-MEK5 inh 94.0.
Cc1cccc(S(=O)(=O)NC(=O)C2(C)CCN2C(=O)CC2CCCCC2)c1 (stereo not given) was read as ABCB6 inh MLPCN 97.0.
Cc1ccccc1NC(=O)C1(NC(=O)c2cccc(N3C(=O)CSC3c3ccccc3)c2)CCCCC1 (stereo not given) was read as MEKK2 mut-MEK5 6.0, MEKK3 PB1 HTS 122.0*, CRFR2-BP antag -21.3, MEKK2wt PB1 HTS 103.0, ABCB6 inh MLPCN 99.0, CRFR2-BP ag -0.6, MEKK2wt confirm 103.0, MEKK2mut confirm 1.0 and MEKK3-MEK5 inh 101.0.
`COc1ccccc1NS(=O)(=O)c1cc([N+](=O)[O-])ccc1N/N=C/c1c(C)[nH]c2ccccc12` gave MEKK2 mut-MEK5 67.0*, MEKK3 PB1 HTS 75.0, CRFR2-BP antag -92.0, ABCB6 inh MLPCN 925.0, CRFR2-BP ag 37.2, MEKK2wt confirm 97.0, MEKK2mut confirm -1.0 and MEKK3-MEK5 inh 91.0.
`CN(C)c1ccc(NS(=O)(=O)c2ccc(Cl)cc2)cc1` gave MEKK2 mut-MEK5 3.0, MEKK3 PB1 HTS 135.0*, CRFR2-BP antag 10.8, MEKK2wt PB1 HTS 102.0, ABCB6 inh MLPCN 98.0, CRFR2-BP ag 0.2, MEKK2wt confirm 99.0, MEKK2mut confirm -3.0 and MEKK3-MEK5 inh 97.0.
`COCCN(CC(=O)NCc1ccc(F)cc1)C(=O)CCC(=O)Nc1nccs1` gave MEKK2 mut-MEK5 9.0, MEKK3 PB1 HTS 111.0, CRFR2-BP antag 5.5, MEKK2wt PB1 HTS 115.0, ABCB6 inh MLPCN 102.0 and CRFR2-BP ag -0.2.
O=CNCC(=O)NC1CCCCCC1 was read as MEKK2 mut-MEK5 -7.0, MEKK3 PB1 HTS 79.0*[inhibitor], CRFR2-BP antag -9.9, MEKK2wt PB1 HTS 84.0, ABCB6 inh MLPCN 100.0, CRFR2-BP ag -0.8, MEKK2wt confirm 97.0, MEKK2mut confirm -6.0 and MEKK3-MEK5 inh 100.0.
For CC1CN(C(=O)Cn2cc(SCC(=O)N3CCOCC3)c3ccccc32)CC(C)O1 (stereo not given) the results were MEKK2 mut-MEK5 -15.0, MEKK3 PB1 HTS 1.0*[inhibitor], CRFR2-BP antag -0.4, MEKK2wt PB1 HTS -2.0*[inhibitor], ABCB6 inh MLPCN 100.0, CRFR2-BP ag 1.9, MEKK2wt confirm 109.0, MEKK2mut confirm 5.0 and MEKK3-MEK5 inh 110.0.
`COc1cccc(Nc2ccc(Nc3cccc(OC)c3)nn2)c1` gave MEKK2 mut-MEK5 76.0*, MEKK3 PB1 HTS 113.0, CRFR2-BP antag -15.5, MEKK2wt PB1 HTS 172.0*, ABCB6 inh MLPCN 93.0, CRFR2-BP ag -1.4, MEKK2wt confirm 108.0, MEKK2mut confirm 2.0 and MEKK3-MEK5 inh 103.0.
`COc1ccc(-c2nc(SC(CC(=O)NCc3ccccc3)c3ccc(OC)c(OC)c3)n[nH]2)cc1` (stereo not given) gave MEKK2 mut-MEK5 0.0, MEKK3 PB1 HTS 128.0*, CRFR2-BP antag 15.1, MEKK2wt PB1 HTS 101.0, ABCB6 inh MLPCN 81.0, CRFR2-BP ag -0.9, MEKK2wt confirm 94.0, MEKK2mut confirm -9.0 and MEKK3-MEK5 inh 94.0.
For O=C(C1CCCCC1)N1CCC(c2nc3c(nnn3Cc3ccccc3Cl)c(=O)[nH]2)CC1 the results were CRFR2-BP antag 5.4, ABCB6 inh MLPCN 100.0 and CRFR2-BP ag -0.7.
Screening CCc1c(C)nc2ccc(Br)cc2c1SCCC#N returned MEKK2 mut-MEK5 -4.0, MEKK3 PB1 HTS 85.0, CRFR2-BP antag -0.3, MEKK2wt PB1 HTS 90.0, ABCB6 inh MLPCN 98.0 and CRFR2-BP ag 0.5.
Screening Cc1nnc(C)n1N returned MEKK2 mut-MEK5 -4.0, MEKK3 PB1 HTS 101.0, CRFR2-BP antag -21.9, MEKK2wt PB1 HTS -3.0*[inhibitor], ABCB6 inh MLPCN 92.0, CRFR2-BP ag -2.5, MEKK2wt confirm 94.0, MEKK2mut confirm -19.0 and MEKK3-MEK5 inh 93.0.
Cc1ccccc1-n1cc(C(=O)c2cc(Cl)ccc2O)cc(C#N)c1=O was read as MEKK2 mut-MEK5 -1.0, MEKK3 PB1 HTS 104.0, CRFR2-BP antag -13.9, MEKK2wt PB1 HTS 108.0, ABCB6 inh MLPCN 98.0 and CRFR2-BP ag -1.5.
`CC(C)C(NC(=O)c1ccc(F)cc1)C(=O)N1CCN(C(=O)c2ccco2)CC1` (stereo not given) gave CRFR2-BP antag 3.7, ABCB6 inh MLPCN 100.0 and CRFR2-BP ag 0.0.
`Cc1ccccc1NC(=S)NCc1ccc2c(c1)cc(C)n2C` gave MEKK2 mut-MEK5 -2.0, MEKK3 PB1 HTS 74.0*[inhibitor], CRFR2-BP antag -4.5, MEKK2wt PB1 HTS 61.0*[inhibitor], ABCB6 inh MLPCN 103.0, CRFR2-BP ag 0.4, MEKK2wt confirm 109.0, MEKK2mut confirm 7.0 and MEKK3-MEK5 inh 105.0.
Screening CCOc1ccc(S(=O)(=O)Nc2ccc(C(=O)N3CC(C)OC(C)C3)cc2)cc1 (stereo not given) returned CRFR2-BP antag -18.7, ABCB6 inh MLPCN inconclusive and CRFR2-BP ag 36.0.
For COc1ccccc1CNC(=O)CSc1ccc(C(=O)Nc2ccccc2OC)cc1[N+](=O)[O-] the results were MEKK2 mut-MEK5 0.0, MEKK3 PB1 HTS 123.0, CRFR2-BP antag -1.6, MEKK2wt PB1 HTS 106.0, ABCB6 inh MLPCN 104.0 and CRFR2-BP ag 1.6.
